From PubChem BioAssay (Tox21)
Results filed as inconclusive are left out. The source made the active and inactive calls. The call rests on the fitted dose curve; in most records, active means well fitted curve in the direction sought with a large enough effect in the repeat runs; inconclusive means weak or mixed curves; inactive means no such curve, though single readings can be large; an effect the other way counts as inactive or inconclusive.

What was measured:
[1] = qHTS RealTime-Glo MT Cell Viability Assay in HepG2 cells - 40 hour (AID 1224870); further: nearly all actives have a fitted effect of over 50% in size
In short: (§1)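 HepG2 cells (600/well) mixed with RealTime-Glo MT reagent, settled 5 h at 37 C/5% CO2 before compound addition. Nonlytic NanoLuc luminescence from viable-cell prosubstrate reduction read repeatedly during 40 h treatment at 37 C.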

[2] = A CellTox Green Cytotoxicity Assay to monitor cytotoxicity in HEK293 cells - 40 hour (AID 1224871); further: nearly all actives have a fitted effect of over 45% in size
In short: (§2)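 Read-out: fluorescence of a cell-impermeant cyanine dye staining DNA of dead cells, proportional to cytotoxicity. HEK293, 600 cells/well with reagent, compound (23 nL DMSO) added after 5 h; reads at 0, 8, 16, 24, 32, 40 h.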

[3] = qHTS RealTime-Glo MT Cell Viability Assay in HEK293 cells - 16 hour (AID 1224872); further: top concentration of the series differs between compounds; nearly all actives have a fitted effect of over 50% in size
In short: (§3)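 HEK293 cells were seeded at 600 cells/well together with NanoLuc luciferase and cell-permeant prosubstrate, preincubated 5 h at 37 C/5% CO2, then given compound in DMSO by pintool. Luminescence from viable-cell prosubstrate reduction was read repeatedly over 40 h.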

[4] = qHTS RealTime-Glo MT Cell Viability Assay in HepG2 cells - 8 hour (AID 1224873); further: nearly all actives have a fitted effect of over 55% in size
In short: as §1

[5] = qHTS RealTime-Glo MT Cell Viability Assay in HEK293 cells - 40 hour (AID 1224874); conditions: RealTime-Glo luminescence; max response: hits give low values; further: nearly all actives have a fitted effect of over 50% in size; further: potency means the concentration at half of the fitted maximal effect
In short: (§4)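 Luminescence readout at each listed time point; HEK293, 600 cells/well, RealTime-Glo MT reagent added with cells; compounds pinned (23 nL in DMSO) after 5 h at 37 C; continuous culture at 37 C.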

[6] = A CellTox Green Cytotoxicity Assay to monitor cytotoxicity in HepG2 cells - 16 hour (AID 1224876); further: nearly all actives have a fitted effect of over 45% in size
In short: (§5)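 HepG2, 600 cells/well premixed w/ CellTox Green; 5 h settle, 37 C/5% CO2; pintool cpd add (DMSO); 37 C, 40 h; fluorescence read at 0, 8, 16, 24, 32, 40 h.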

[7] = qHTS RealTime-Glo MT Cell Viability Assay in HepG2 cells - 32 hour (AID 1224877); further: nearly all actives have a fitted effect of over 55% in size
In short: (§6)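 HepG2 cells were seeded at 600 cells/well together with NanoLuc luciferase and a cell-permeant prosubstrate, preincubated 5 h at 37 C/5% CO2, then pin-dosed with compounds in DMSO. Nonlytic luminescence from viable cells was read at each time point.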

[8] = A CellTox Green Cytotoxicity Assay to monitor cytotoxicity in HepG2 cells - 24 hour (AID 1224878); further: nearly all actives have a fitted effect of over 45% in size
In short: as §5

[9] = A CellTox Green Cytotoxicity Assay to monitor cytotoxicity in HepG2 cells - 40 hour (AID 1224879); further: nearly all actives have a fitted effect of over 40% in size
In short: as §5

[10] = qHTS RealTime-Glo MT Cell Viability Assay in HEK293 cells - 0 hour (AID 1224880); further: top concentration of the series differs between compounds; nearly all actives have a fitted effect of over 45% in size
In short: as §4

[11] = A CellTox Green Cytotoxicity Assay to monitor cytotoxicity in HEK293 cells - 32 hour (AID 1224881); further: nearly all actives have a fitted effect of over 40% in size
In short: as §2

[12] = A CellTox Green Cytotoxicity Assay to monitor cytotoxicity in HepG2 cells - 32 hour (AID 1224883); further: nearly all actives have a fitted effect of over 50% in size
In short: as §5

[13] = A CellTox Green Cytotoxicity Assay to monitor cytotoxicity in HEK293 cells - 8 hour (AID 1224884); further: nearly all actives have a fitted effect of over 35% in size
In short: as §2

[14] = qHTS RealTime-Glo MT Cell Viability Assay in HepG2 cells - 16 hour (AID 1224885); further: nearly all actives have a fitted effect of over 50% in size
In short: as §6

[15] = qHTS RealTime-Glo MT Cell Viability Assay in HEK293 cells - 24 hour (AID 1224886); further: nearly all actives have a fitted effect of over 50% in size; further: potency means the concentration at half of the fitted maximal effect
In short: as §3

[16] = qHTS RealTime-Glo MT Cell Viability Assay in HEK293 cells - 8 hour (AID 1224887)
In short: as §4

[17] = A CellTox Green Cytotoxicity Assay to monitor cytotoxicity in HEK293 cells - 16 hour (AID 1224888); further: nearly all actives have a fitted effect of over 35% in size
In short: as §2

[18] = qHTS RealTime-Glo MT Cell Viability Assay in HepG2 cells - 0 hour (AID 1224889); further: nearly all actives have a fitted effect of over 50% in size
In short: as §6

[19] = A CellTox Green Cytotoxicity Assay to monitor cytotoxicity in HepG2 cells - 0 hour (AID 1224882); further: nearly all actives have a fitted effect of over 35% in size
In short: as §5

[20] = A CellTox Green Cytotoxicity Assay to monitor cytotoxicity in HEK293 cells - 24 hour (AID 1224875)
In short: as §2
On the % scale 0 is the no-effect control and ±100 the full control effect.

Cc1oc(=O)oc1COC(=O)[C@@H]1N2C(=O)[C@@H](NC(=O)[C@H](N)c3ccccc3)[C@H]2SC1(C)C
inactive: Potency [1] | Potency [2] | Potency [3] | Potency [4] | max response [5] 6.21% | Potency [6] | Potency [7] | Potency [8] | Potency [9] | Potency [10] | Potency [11] | Potency [12] | Potency [13] | Potency [14] | Potency [15] | Potency [16] | Potency [17] | Potency [18]

CCCCCCCCCCCCCC(=O)OCC(O)CO (stereo not drawn)
inactive: Potency [1] | Potency [2] | Potency [3] | Potency [4] | max response [5] -0.733% | Potency [6] | Potency [7] | Potency [8] | Potency [9] | Potency [10] | Potency [19] | Potency [12] | Potency [15] | Potency [16] | Potency [18]

CC(C)c1ccc(C(=O)N=C(N)N)cc1S(C)(=O)=O
inactive: Potency [1] | Potency [2] | Potency [3] | Potency [4] | max response [5] 18.4% | Potency [20] | Potency [7] | Potency [8] | Potency [9] | Potency [10] | Potency [11] | Potency [19] | Potency [12] | Potency [15] | Potency [16] | Potency [17] | Potency [18]

CC(=O)c1ccc[nH]1
inactive: Potency [1] | Potency [2] | Potency [3] | Potency [4] | max response [5] -0.568% | Potency [6] | Potency [7] | Potency [8] | Potency [9] | Potency [10] | Potency [11] | Potency [12] | Potency [13] | Potency [14] | Potency [15] | Potency [16] | Potency [17] | Potency [18]

[Cl][Nd]([Cl])[Cl]
inactive: Potency [1] | Potency [2] | Potency [3] | Potency [4] | max response [5] 2.18% | Potency [20] | Potency [7] | Potency [8] | Potency [9] | Potency [10] | Potency [11] | Potency [19] | Potency [12] | Potency [14] | Potency [15] | Potency [16] | Potency [17] | Potency [18]

CCOC(=O)c1ccc(NC(=O)CN2CCCCC2)cc1
inactive: Potency [1] | Potency [2] | Potency [3] | Potency [4] | max response [5] -19.4% | Potency [20] | Potency [7] | Potency [9] | Potency [10] | Potency [11] | Potency [19] | Potency [12] | Potency [13] | Potency [14] | Potency [15] | Potency [16] | Potency [17] | Potency [18]

Oc1cccc2[nH]ccc12
inactive: Potency [1] | Potency [2] | Potency [3] | Potency [4] | max response [5] 12.2% | Potency [6] | Potency [7] | Potency [8] | Potency [9] | Potency [10] | Potency [11] | Potency [19] | Potency [12] | Potency [13] | Potency [14] | Potency [15] | Potency [16] | Potency [17] | Potency [18]

COC(CC(C)CCCC(C)(C)O)OC (stereo not drawn)
inactive: Potency [1] | Potency [2] | Potency [4] | max response [5] 1.35% | Potency [20] | Potency [6] | Potency [7] | Potency [8] | Potency [9] | Potency [10] | Potency [11] | Potency [12] | Potency [13] | Potency [15] | Potency [16] | Potency [17] | Potency [18]

CCN(CC)C(=O)N1CCN(C)CC1
inactive: Potency [1] | Potency [2] | Potency [4] | max response [5] 4.18% | Potency [20] | Potency [6] | Potency [7] | Potency [9] | Potency [10] | Potency [11] | Potency [19] | Potency [12] | Potency [14] | Potency [15] | Potency [16] | Potency [17] | Potency [18]

C=C(C)c1ccccc1
inactive: Potency [1] | Potency [2] | Potency [4] | max response [5] 1.05% | Potency [20] | Potency [6] | Potency [7] | Potency [8] | Potency [9] | Potency [10] | Potency [11] | Potency [19] | Potency [12] | Potency [13] | Potency [14] | Potency [15] | Potency [17] | Potency [18]

CC1CCCC(=O)C1=O (stereo not drawn)
inactive: Potency [1] | Potency [2] | Potency [3] | Potency [4] | max response [5] 4.99% | Potency [10] | Potency [11] | Potency [19] | Potency [13] | Potency [14] | Potency [15] | Potency [16] | Potency [17] | Potency [18]

CC(C)c1ccc(C#N)cc1
inactive: Potency [1] | Potency [2] | Potency [4] | Potency [20] | Potency [7] | Potency [9] | Potency [10] | Potency [11] | Potency [19] | Potency [13] | Potency [17] | Potency [18]
active: Potency [5] 15.5 µM | Potency [15] 17.4 µM
